# BJeLR viability = kills HRASV12-expressing BJeLR cells; BJeLR (HRASV12) viability, CellTiter-Glo ATP luminescence, 48 h; inhibition, % (concentration not given with the values); 0.17% of 300,000 active; AID 1554; in the data active = inhibition above about 50%
# PrPC TRFRET = inhibitors of human cell surface prion protein PrPC. P04156. TR-FRET read-out. inhibition, % at 13.8 µM. 0.43% of 370,000 active. AID 720596; in the data active = inhibition above about 24%
# Mtb FBA inh = Mtb fructose-bisphosphate aldolase inhibition; purified M. tuberculosis FBA, fluorescence read-out; inhibition, % at 1 µM; P9WQA3; 2.3% of 360,000 active; in the data active = inhibition above about 27%
# RecA splice inh = blocks M. tuberculosis RecA intein splicing | 0.75% of 290,000 active | inhibition, % (no concentration beside the values) | AID 2221 | cell-free RecA intein splicing, fluorescence | P9WHJ3; in the data active = inhibition above about 30%
# GDH-TPI counter = counter-screen for M. tuberculosis FBA inhibitors: GDH-TPI coupled enzymes. inhibition, % at 4.8 µM. 1.2% of 360,000 active. GDH-TPI coupled enzyme counterscreen, NADH absorbance; in the data active = inhibition above about 30%
# Hits are given with their value; i = inactive; nt = no result shown. A selection: hits, their analogues and other compounds. The true share with any hit is near 4.2%.
SMILES,BJeLR viability,PrPC TRFRET,Mtb FBA inh,RecA splice inh,GDH-TPI counter
CC(C)CNc1cccc2c1S(=O)(=O)N(Cc1cn(Cc3ccc(F)cc3)nn1)Cc1ccccc1O2,nt,i,nt,nt,nt
COc1cccc(/C=N/NC(=O)c2[nH]c(C)c(C(=O)N/N=C/c3cccc(OC)c3)c2C)c1,i,i,i,i,42
COc1ccc(C2C(C(=O)Nc3ccc(Cl)cc3)CCC(=O)N2c2ccc(OC)cc2)cc1 (centres undefined),nt,i,nt,nt,nt
Cn1c(O)c(N=NC(=N)N)c2ccccc21,i,i,i,i,40
C1CCN(c2nc3nonc3nc2NCC2CCOCC2)CC1,i,nt,i,i,52
CC1(C)CC(=O)C(C=Nc2ccc(N)cc2)=C(O)C1,i,i,i,i,i
COC(=O)[C@]12C[C@H](CC(=O)N3CCCC3)C(=O)N(Cc3ccco3)C1=C[C@H](COCc1ccccc1)O[C@@H]2C,nt,i,nt,nt,nt
Cc1cc(N/N=C/c2ccc(O)cc2)nc(NS(=O)(=O)c2ccccc2)n1,i,i,i,i,74

# Screening results from PubChem BioAssay.
